Laboratory results as given in PubChem BioAssay.
The source made the active and inactive calls.

Assays:
Albumin (Bos taurus) = Albumin (Bos taurus) (UniProt P02769); experiment: bovine serum albumin binders on microarray, profiling panel, artefact control for SMM control protein annotation, biochemical, small-molecule microarray, Alexa647 label, 635/667 nm fluorescence (AID 1118); conditions: BSA-A647 binding, fluorescence 635 nm, higher = more signal;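 note: score merges 667 nm emission intensity and signal-to-noise per printed compound spot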
[1] = small-molecule microarray binders of probe aXIP, primary screen, biochemical, NeuroSMM set, 635/667 nm fluorescence (AID 1119); conditions: higher = more signal, called active from +8 up or from −8 down;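 note: probe is the protein aXip251-270 applied at 1 µg/mL to compound-printed slides; binding of probe to printed compounds measured as 667 nm fluorescence plus signal to noise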
[2] = small-molecule binders of probe aNOTCH3, primary screen, biochemical, small-molecule microarray, 635/667 nm fluorescence (AID 1120); conditions: higher = more signal;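 note: probe is a biotin-tagged antibody raised against NOTCH3 rather than NOTCH3 protein; score merges spot fluorescence near 667 nm with spot signal to noise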
[3] = small-molecule binders of probe aNOTCH2, primary screen, biochemical, small-molecule microarray, 635/667 nm fluorescence (AID 1121); conditions: higher = more signal;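 note: score merges feature fluorescence read at 667 nm with its signal to noise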
[4] = molecular target: Carbonic anhydrase 2 (Homo sapiens) (UniProt P00918); experiment: CAII small-molecule binders, profiling panel, biochemical, small-molecule microarray, Alexa647-labelled CAII (AID 1122); conditions: CAII-A647 binding fluorescence, higher = more signal
[5] = COS7 lysate on small-molecule microarray, probe aHis, 635 nm (AID 1123); conditions: COS7 cell lysate, fluorescence, higher = more signal;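 note: z-score combines 667nm fluorescence intensity with signal-to-noise per printed compound spot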
[6] = compound binding in COS7 lysate, probe aLAP1, primary screen, cell lysate, small-molecule microarray (AID 1124); conditions: probe aLAP1, fluorescence, higher = more signal;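 note: lysate comes from COS7 cells expressing LAP1 and is applied at 0.3 µg/mL; score merges spot fluorescence near 667 nm with signal-to-noise over triplicate slides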
Sam68 (KHDRBS1) = experiment: Sam68 small-molecule binders, primary screen, biochemical, small-molecule microarray, 635 nm fluorescence (AID 1125); conditions: small-molecule microarray binding, higher = more signal;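 note: score merges 667 nm channel intensity with signal to noise over triplicate slides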
[7] = tested on: Chordin-like protein 2 (CHRDL2); experiment: CHRDL2 small-molecule binders, primary screen, biochemical, small-molecule microarray, 635 nm fluorescence (AID 1126); conditions: small-molecule microarray binding, fluorescence 635 nm; higher = more signal;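 note: printed compound slides probed with Chrdl2 protein at 4 µg/mL for 1 h at 4 C; score merges 667 nm emission intensity with signal to noise over three replicate slides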
[8] = molecular target: Concanavalin-A (Canavalia ensiformis) (UniProt P02866); experiment: ConA small-molecule binders, primary screen, artefact control for SMM control protein annotation, biochemical, small-molecule microarray, Alexa647 label, 635 nm (AID 1127); conditions: ConA-A647 binding fluorescence, higher = more signal;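 note: z combines 667 nm emission intensity with signal-to-noise across three replicate slides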
Concanavalin-A (Canavalia ensiformis), sequence (P02866 whole entry, looked up): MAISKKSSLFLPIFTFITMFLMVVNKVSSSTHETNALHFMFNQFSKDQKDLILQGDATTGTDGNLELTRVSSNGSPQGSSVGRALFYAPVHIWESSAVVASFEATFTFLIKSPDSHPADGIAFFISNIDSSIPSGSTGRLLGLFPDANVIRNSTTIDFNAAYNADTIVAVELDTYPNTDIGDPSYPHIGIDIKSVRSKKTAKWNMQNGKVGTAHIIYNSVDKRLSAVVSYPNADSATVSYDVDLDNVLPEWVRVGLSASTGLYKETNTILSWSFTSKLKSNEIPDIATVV

Albumin (Bos taurus), sequence (P02769 whole entry, looked up): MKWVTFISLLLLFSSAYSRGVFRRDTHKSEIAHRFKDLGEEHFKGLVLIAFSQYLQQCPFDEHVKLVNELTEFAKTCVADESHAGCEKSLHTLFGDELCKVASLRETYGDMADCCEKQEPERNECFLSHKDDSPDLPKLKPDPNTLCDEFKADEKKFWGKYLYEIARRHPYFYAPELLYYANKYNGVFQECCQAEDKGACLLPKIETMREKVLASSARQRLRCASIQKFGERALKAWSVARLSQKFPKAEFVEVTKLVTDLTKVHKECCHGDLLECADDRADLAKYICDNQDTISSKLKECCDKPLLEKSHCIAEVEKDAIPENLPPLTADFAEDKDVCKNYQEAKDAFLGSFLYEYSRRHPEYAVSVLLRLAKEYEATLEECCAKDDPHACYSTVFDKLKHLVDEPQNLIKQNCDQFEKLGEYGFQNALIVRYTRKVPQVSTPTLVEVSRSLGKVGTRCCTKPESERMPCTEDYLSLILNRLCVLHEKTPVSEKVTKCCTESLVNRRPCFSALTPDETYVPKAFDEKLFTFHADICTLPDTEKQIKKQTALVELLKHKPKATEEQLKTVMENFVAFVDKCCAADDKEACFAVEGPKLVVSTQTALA

Row | Structure (SMILES) | composite z-score (Albumin (Bos taurus)) | composite Z-score [1] | composite z-score [2] | composite z-score [3] | composite z-score [4] | composite z-score [5] | composite z-score [6] | composite z-score (Sam68 (KHDRBS1)) | composite z-score [7] | composite z-score [8]
1 | C=CCOC(=O)[C@H]1[C@@H]2C(=O)O[C@@H](c3ccccc3)[C@@H](c3ccccc3)N2[C@@H](c2ccc(OCCOC(=O)[C@@H]3C[C@@H]4C(=O)N[C@@H](CCCC[N+](C)(C)C)C(=O)N4[C@@H]3c3ccc(O)cc3)cc2)[C@]12C(=O)Nc1ccccc12 | 0.0987 | 0.0848 (inactive) | 0.011 | -0.171 | 0.624 | 0.875 | 0.284 | 1.31 | 1.08 | 1.12
2 | Cc1ccc(S[C@]2(C(=O)NC3CC3)CC(=O)N(C3Cc4ccccc4C3)[C@@H]2c2ccc(CO)cc2)cc1 | 0.79 | 0.157 (inactive) | -0.161 | 0.016 | 0.628 | 1.81 | 0.845 | 0.963 | -0.759 | 0.356
3 | O=C1OCCC/C=C\[C@H]2OC34C=CCN(Cn5nnc6ccccc65)C(=O)[C@H]3N(CCO)C(=O)[C@@H]4C12 (stereo not given in full) | 0.926 | 0.605 (inactive) | 0.0004 | -0.0073 | 0.987 | 0.207 | 0.136 | -0.642 | -1.89 | 0.216
4 | O=C1OCCC/C=C\[C@H]2OC34C=CCN(c5ccc6ccccc6c5)C(=O)[C@H]3N(CCCCCCO)C(=O)[C@@H]4C12 (stereo not given in full) | 0.0499 | 0.611 (inactive) | -0.256 | -0.163 | 0.946 | -0.0749 | 0.978 | -0.468 | -1.65 | -0.83
5 | COCC(=C=CC[C@@H](O)c1ccccc1OCCO)C[C@@H](O)c1cc(Cl)cc(Cl)c1O | 0.641 | 0.103 (inactive) | 0.129 | -0.14 | 0.38 | 1.24 | 0.822 | 1.3 | 0.476 | 1.08
6 | CC(C)(C)OC(=O)CC[C@@]1(C(N)=O)N=C(c2ccc(OCCCO)cc2)O[C@@H]1c1ccccc1 | 0.604 | -0.327 (inactive) | 0.3 | 0.011 | 0.758 | 2.99 | 0.26 | 1.3 | -0.796 | 0.722
7 | COc1ccc([Si](C)(C)[C@@H]2[C@@H](CC(=O)N3Cc4ccccc4C[C@H]3CO)O[C@]3(C(=O)N(C)c4c(Br)cc(C)cc43)[C@H]2C)cc1 | 0.494 | 0.136 (inactive) | 0.0562 | -0.164 | 0.574 | 0.498 | 0.172 | 1.31 | 1.11 | 1.13
8 | OC([C@@H]1CC(c2ccccc2)=NO1)[C@H]1CC(c2ccccc2)=NO1 (stereo not given in full) | 0.558 | -0.227 (inactive) | -0.0465 | -0.0859 | -0.11 | -0.262 | -0.105 | -0.285 | 0.191 | -0.363
9 | C=CCNC(=O)[C@@H]1[C@H]2C(=O)O[C@H](c3ccccc3)[C@H](c3ccccc3)N2[C@H](c2ccccc2OCCO)[C@@]12C(=O)N(C(=O)OCCOC)c1ccc(C#CCNC(N)=O)cc12 | 0.79 | -0.105 (inactive) | 0.184 | -0.0772 | 0.247 | 1.47 | 0.546 | 1.32 | -0.182 | 0.959
10 | [N-]=[N+]=Nc1ccccc1C[C@]1(C(=O)NCC(O)CO)N=C(c2ccc(OCCCO)cc2)O[C@H]1c1ccccc1N=[N+]=[N-] (stereo not given in full) | 0.376 | 0.045 (inactive) | 0.0151 | 0.0809 | 0.391 | 1.69 | -0.352 | 0.431 | -0.424 | -0.899
11 | C=C(/C(=C/C[C@@H](OC(C)=O)c1ccc(OCCO)cc1)c1cnc2ccccc2c1)C(C)C | 0.444 | -0.199 (inactive) | -0.0362 | -0.17 | 0.425 | 0.387 | -0.0638 | 0.713 | 0.159 | 0.806
12 | CCOC(=O)C=Cc1cc([N+](=O)[O-])ccc1O | -0.307 | -0.26 (inactive) | 0.0209 | -0.0162 | 0.802 | 0.751 | 0.422 | 0.471 | -1.26 | -0.0123
13 | [N-]=[N+]=NCc1ccccc1[C@@H]1OC(c2ccc(OCCCO)cc2)=N[C@]1(Cc1ccccc1N=[N+]=[N-])C(=O)N1CCOCC1 | 0.809 | 0.105 (inactive) | 0.387 | 0.408 | 0.765 | 2.9 | 0.493 | 1.29 | -0.119 | 1.21
14 | C=CCNC(=O)[C@H]1[C@@H]2C(=O)O[C@@H](c3ccccc3)[C@@H](c3ccccc3)N2[C@@H](c2ccc(O)cc2)[C@]12C(=O)N(C(=O)OCCOC)c1ccc(C#CCNC(N)=O)cc12 | -0.213 | 0.384 (inactive) | 0.0955 | 0.0313 | 0.484 | 0.275 | 0.0793 | 1.13 | 0.64 | 0.932
15 | CN(C)CCCNC(=O)[C@@]1(C)c2ccccc2C(=O)N(Cc2cc(F)cc(C(F)(F)F)c2)[C@H]1c1ccc(CO)cc1 | 0.56 | 0.101 (inactive) | -0.159 | -0.0895 | 0.769 | -0.065 | 0.457 | 0.303 | -1.66 | -0.282
16 | COC(=O)[C@@]1(Cc2ccc(OC)cc2)[C@H]2c3cc(C(=O)N(C)C)n(Cc4cccc5ccccc45)c3C[C@H]2CN1C(=O)c1ccccc1 | 1.02 | 0.0388 (inactive) | 0.726 | 0.624 | 0.753 | 3.03 | 0.506 | 0.432 | 0.0735 | 0.976

Row | Structure (SMILES) | composite z-score (Albumin (Bos taurus)) | composite Z-score [1] | composite z-score [2] | composite z-score [3] | composite z-score [4] | composite z-score [5] | composite z-score [6] | composite z-score (Sam68 (KHDRBS1)) | composite z-score [7] | composite z-score [8]
17 | COC(=O)[C@@]1(Cc2ccccc2)[C@H]2c3cc(C(=O)N(C)C)n(CCSCCO)c3C[C@H]2CN1C(=O)c1ccccc1 | 0.569 | 0.376 (inactive) | 0.0893 | 0.0577 | 0.801 | 2.26 | -0.154 | 0.555 | -0.25 | 0.523
18 | COc1ccc([Si](C)(C)[C@H]2[C@H](CC(=O)N3Cc4ccccc4C[C@H]3CO)O[C@@]3(C(=O)N(Cc4ccc(N5CCC5=O)cc4)c4ccccc43)[C@@H]2C)cc1 | 0.402 | -0.39 (inactive) | -0.0014 | 0.581 | 0.516 | 1.51 | 1.19 | 1.29 | 1.4 | 1.13
19 | O=C1OCC=C[C@H]2OC34C=CCN(c5ccc6ccccc6c5)C(=O)[C@H]3N(CCCCCCO)C(=O)[C@@H]4[C@@H]12 (stereo not given in full) | 0.39 | 0.164 (inactive) | -0.241 | -0.0472 | 0.837 | 0.818 | 0.941 | -1.42 | -0.677 | -0.486
20 | CCCC[C@@H]1C[C@H]1[C@@H](NC(=O)c1ccco1)c1ccc(C(=O)OC)cc1 | 0.623 | 0.224 (inactive) | -0.0967 | -0.11 | 0.39 | 0.792 | 0.187 | 0.0166 | 0.0374 | -0.112
21 | C=CCNC(=O)[C@H]1[C@@H]2C(=O)O[C@@H](c3ccccc3)[C@@H](c3ccccc3)N2[C@@H](c2ccc(OCCO)cc2)[C@]12C(=O)Nc1ccc(C#CC3=CCCCC3)cc12 | 0.17 | 0.0758 (inactive) | -0.0933 | -0.0703 | 0.338 | 0.999 | 0.272 | 1.31 | 0.105 | 0.994
22 | COC(=O)[C@@]1(Cc2ccc(F)cc2)[C@H]2c3cc(C(=O)N(C)C)n(Cc4nc5ccccc5[nH]4)c3C[C@H]2CN1C(=O)c1ccccc1 | 1.05 | 0.0895 (inactive) | 0.392 | 0.0274 | 0.824 | 3.03 | 0.35 | 0.651 | -0.41 | 0.683
23 | COC(=O)[C@@]1(Cc2ccc(F)cc2)[C@H]2c3cc(C(=O)N(C)C)n(Cc4ccc(S(C)(=O)=O)cc4)c3C[C@H]2CN1C(=O)c1ccccc1 | 0.653 | 0.542 (inactive) | -0.142 | 0.151 | 0.747 | 3.39 | 1.04 | -0.181 | -0.0016 | 0.518
24 | COc1ccc([Si](C)(C)[C@H]2[C@H](CC(=O)N3CCC[C@H]3CO)O[C@@]3(C(=O)N(Cc4cccc(N5C(=O)c6cccc7cccc5c67)c4)c4ccccc43)[C@@H]2C)cc1 | 0.416 | 0.488 (inactive) | 0.143 | -0.0745 | 0.346 | 1.53 | 0.0595 | 1.04 | 0.956 | 1.1
25 | Cc1ccc(S[C@]2(C(=O)NC(C)C)CC(=O)N(Cc3ccccc3Cl)[C@@H]2c2ccc(CO)cc2I)cc1 | 0.408 | 0.219 (inactive) | -0.469 | -0.168 | 0.779 | 1.21 | -0.147 | 0.462 | -0.793 | -0.139
26 | C=C(CCCC)C(=O)CC[C@@H](OC(=O)c1cccnc1)c1ccc(CO)o1 | 0.477 | -0.261 (inactive) | 0.205 | -0.127 | 0.618 | 0.28 | 0.194 | 1.31 | 0.844 | 1.02
27 | CCC(CC)C(O)C1C=CC2C(=O)N(C)C(=O)C2N1Nc1ccccc1 (stereo not given) | 0.333 | -0.574 (inactive) | 0.149 | -0.05 | 0.652 | 2.5 | 0.515 | 1.07 | -0.237 | 1.2
28 | CN(C)CCCNC(=O)[C@@]1(c2ccc([N+](=O)[O-])cc2)CC(=O)N(C2CCCCC2)[C@@H]1c1ccc(CO)cc1I | -0.13 | -0.75 (inactive) | -0.128 | -0.124 | 0.397 | 1.7 | 0.742 | 1.34 | 0.096 | 1.15
29 | C=CCOC(=O)[C@H]1[C@@H]2C(=O)O[C@@H](c3ccccc3)[C@@H](c3ccccc3)N2[C@@H](c2ccc(OCCOC(=O)[C@H]3C[C@H]4C(=O)N[C@@H](CC(C)C)C(=O)N4[C@H]3c3ccc(O)cc3)cc2)[C@]12C(=O)Nc1ccc(I)cc12 | -0.262 | 0.672 (inactive) | 0.17 | -0.117 | 0.597 | 1.77 | 0.818 | 1.28 | 1.37 | 1.16
30 | Cc1ccc(C(C)CC(O)C2C=CC3C(=O)N(c4ccccc4)C(=O)C3N2Nc2ccc([N+](=O)[O-])cc2)o1 (stereo not given) | 0.861 | -0.608 (inactive) | 0.222 | 0.0129 | 0.788 | 1.96 | 0.67 | 1.32 | 0.595 | 0.977
31 | COCCOC(=O)N1C(=O)[C@@]2(c3ccccc31)[C@H](c1ccc(O)cc1)N1[C@H](c3ccccc3)[C@H](c3ccccc3)OC(=O)[C@H]1[C@@H]2C(=O)NC[C@H](O)c1ccccc1 | 0.827 | 0.442 (inactive) | 0.0888 | -0.0513 | 0.756 | 1.79 | 0.506 | 1.07 | -1.04 | 0.291
